# Results filed as inconclusive are left out. Where a call stands in place of a potency, no number is given. Activity calls are given as the source filed them. Calls follow the shape of the dose curve; as a rule, active = well fitted cell-killing curve with a large enough effect; inconclusive = small, poorly fitted or top-dose-only effect; inactive = no such curve, though single readings can be large or run the other way. Positions of bridges follow the written chain, without caps; N, C: chain ends. Non-standard residues stand in square brackets, D forms with d. Residues, ends and D or L forms follow the SMILES beside them. ξ: configuration not given here. *: point of attachment. Octanoyl(6-Me) = CCC(C)CCCCC(=O)*; ξThr(3R) = C[C@@H](O)C(N)C(=O)O; dDab = NCC[C@@H](N)C(=O)O; Dab = NCC[C@H](N)C(=O)O
# Test: qHTS of pediatric cancer cell lines to identify multiple opportunities for drug repurposing: Primary screen for NB1643 cells (AID 1347099); also: nearly all actives have a fitted effect of over 50% in size
# Settings: NB1643 neuroblastoma viability, CellTiter-Glo luminescence, 48 h; series mostly up to 46 µM
# Source text: Drug repurposing or repositioning has been offered as a strategy for drug development in oncology programs. This approach has special potential for childhood cancers and other rare or orphan diseases, where the expected return on new drug development has been a disincentive to pharmaceuticals. […] In this project we exploit the poly-pharmacology of drugs to discover new indications via phenotypic screening of a panel of 19 well-characterized cell lines derived from solid tumors seen in children and adolescents. The goal is to identify approved drugs with previously unrecognized anticancer properties that has the potential to reveal new mechanisms and biological processes involved in carcinogenesis or drug resistance. We employed a titration-based paradigm (quantitative high-throughput screening or qHTS), where all compounds were tested at multiple concentrations for their effect on cell viability. Concentration-response curves (CRCs) were derived directly from the primary screen, and both potency and efficacy values were used to identify compounds with robust bioactivity profiles. We screened the NIH Chemical Genomics Center (NCGC) Pharmaceutical Collection (NPC) and Mechanism Interrogation Plate (MIPE) small molecule collections of approved and investigational compounds against these cell lines; and measured metabolically active cells after 48 hours of compound treatment as a proxy for cell viability. […] Assay Submitter: Nathalia J. Martinez, National Center for Advancing Translational Sciences, National Institutes of Health, Rockville, MD, USA; email: natalia.martinez@nih.gov Shen, M et al. Quantitative high-throughput phenotypic screening of pediatric cancer cell lines identifies multiple opportunities for drug repurposing. Oncotarget 2017 Dec 19;9(4):4758-4772. PMID 29435139.
# The cells were obtained from University of North Carolina (UNC), Pediatric Preclinical Testing Program (PPT), and Coriell Institute (CI). qHTS cell viability assay: Cells were assayed in growth media at a density of 500-1,000 cells/well. Five microliters of cells were dispensed into 1,536-well, white, solid-bottom, TC-treated plates (Greiner Bio One) using a multidrop dispenser and incubated at 37 degrees C, 5% CO2, under a humidified atmosphere for 5 hours. Twenty-three nanoliters of compounds and controls (neutral control DMSO or positive control bortezomib at final concentration of 2.3 µM) were subsequently transferred by Kalypsys pintool. For primary screens, the MIPE collection was tested at 11-point dilutions (final concentrations range from 0.78 nM to 46 µM) and the NPC collection at 8-point dilutions (final concentrations range from 0.59 nM to 46 µM). Compounds tested in follow-up screens were assayed at 11-point dilutions. Cells were incubated for 48 hours, followed by addition of 3 µL of CellTiter-Glo (Promega). After a 15 min incubation at room temperature, samples were analyzed for luminescence intensity using a ViewLux High-throughput CCD imager equipped with clear filters.
# Potency is read from the fitted curve at half-maximal effect.
row,Compound,Potency
1,Nc1nc(N)c2nc(-c3cccc(O)c3)c(-c3cccc(O)c3)nc2n1,5.9 µM (active)
2,C[C@]12CCC(=O)C=C1[C@@H]1CC1[C@H]1[C@H]3[C@@H]4C[C@H]4[C@@]4(CCC(=O)O4)[C@@]3(C)CC[C@H]12 (stereo not given in full),inactive
3,CCS(=O)(=O)Nc1ccc2[nH]c(O)c(C(=Nc3ccc(CN4CCCCC4)cc3)c3ccccc3)c2c1,0.118 µM (active)
4,O=C(O)[C@H](CC(=O)N1C[C@@H]2CCCC[C@H]2C1)Cc1ccccc1,inactive
5,CCC(C)CCCCC(=O)N[C@@H](CCN)C(=O)NC(C(=O)N[C@H](CCN)C(=O)N[C@@H]1CCNC(=O)C([C@@H](C)O)NC(=O)[C@@H](CCN)NC(=O)[C@@H](CCN)NC(=O)[C@@H](CC(C)C)NC(=O)[C@H](Cc2ccccc2)NC(=O)[C@H](CCN)NC1=O)[C@@H](C)O (stereo partly drawn) ({Octanoyl(6-Me)}-[Dab][ξThr(3R)][dDab][dDab][Dab]F[dL][dDab][dDab][ξThr(3R)]; lactam 4-C),inactive
6,Cc1onc(-c2ccccc2)c1C(=O)N[C@@H]1C(=O)N2[C@@H](C(=O)O)C(C)(C)S[C@@H]12,inactive
7,CC(C)(C)[C@H](NC(=O)c1ccc(N)c(Cl)c1)C(=O)N1CCC[C@@H]1C(=O)N[C@H](C#N)CC(=O)O,1.05 µM (active)
8,OC[C@H]1OC(O)C[C@@H](O)[C@H]1O (stereo not given in full),inactive
9,COc1cc(OC)c(C=CS(=O)(=O)Cc2ccc(OC)c(NCC(=O)O)c2)c(OC)c1,0.0372 µM (active)
10,C[C@@H](Cc1cc2c(c(C(N)=O)c1)N(CCCO)CC2)NCCOc1ccccc1OCC(F)(F)F,inactive
11,CC(C)[C@H](CO)Nc1nc(Nc2cccc(Cl)c2)c2ncn(C(C)C)c2n1,2.96 µM (active)
12,CC(C)(C)[N+]([O-])=Cc1ccc(S(=O)(=O)O)cc1S(=O)(=O)O,inactive
13,CN[C@H]1[C@@H](O)[C@@H]2O[C@@H]3O[C@H](C)CC(=O)[C@]3(O)O[C@@H]2[C@@H](NC)[C@H]1O,1.87 µM (active)
14,Nc1ncn([C@@H]2O[C@H](CO)[C@@H](O)[C@@H]2O)c(=O)n1,4.69 µM (active)
15,NC(=O)c1ncn([C@@H]2O[C@H](CO)[C@@H](O)[C@@H]2O)c1N,inactive
16,CC(=O)OCC(=O)[C@@]1(O)CC[C@H]2[C@@H]3CCC4=CC(=O)CC[C@]4(C)[C@@H]3C(=O)C[C@@]21C,inactive
17,CCOC(=O)C=C[C@H](C[C@@H]1CCNC1=O)NC(=O)[C@@H](CC(=O)[C@@H](NC(=O)c1cc(C)on1)C(C)C)Cc1ccc(F)cc1,inactive
18,Cn1cnc2c(F)c(Nc3ccc(Br)cc3F)c(C(=O)NOCCO)cc21,inactive
19,Cc1cc(Nc2ncc3c(n2)N(C)C(=O)N(c2cc(NC(=O)c4cccc(C(F)(F)F)c4)ccc2C)C3)n(C)n1,0.209 µM (active)
20,COc1ccc(C(C)=O)c(O)c1,5.26 µM (active)

row,Compound,Potency
1,OC[C@@H](O)[C@@H](O)[C@H](O)[C@@H](O)CO,inactive
2,CC(O)(C#Cc1ccc2c(c1)N(c1nc(N)ncc1Cl)CC2)c1nccs1 (stereo not given),16.6 µM (active)
3,CCCNC(=O)[C@H]1O[C@H]1C(=O)N[C@H](C(=O)N1CCC[C@@H]1C(=O)OC)C(C)CC (stereo not given in full),9.35 µM (active)
4,CCOC(=O)C1=C(C)NC(=S)NC1c1cccc(O)c1 (stereo not given),inactive
5,CC(C)n1cnc2c(NCCc3ccc(O)cc3)nc(-c3csc4ccccc34)nc21,3.32 µM (active)
6,O=C1NC(O)CCN1[C@@H]1O[C@H](CO)[C@H](O)[C@H]1O (stereo not given in full),inactive
7,c1coc(CNc2ncnc3nc[nH]c23)c1,inactive
8,NC[C@H]1O[C@H](O[C@H]2[C@@H](O)[C@@H](O[C@H]3O[C@H](CO)[C@@H](O)[C@H](N)[C@@H]3O)[C@H](N)C[C@@H]2N)[C@H](N)C[C@H]1O,inactive
9,C[N+]1(C)[C@@H]2C[C@@H](OC(=O)C(O)(c3cccs3)c3cccs3)C[C@H]1[C@@H]1O[C@@H]12,inactive
10,O=C(C=Cc1ccc(CN(CCO)CCc2c[nH]c3ccccc23)cc1)NO,0.166 µM (active)
11,CC[C@H]1OC(=O)[C@H](C)[C@@H](O[C@H]2C[C@@](C)(OC)[C@@H](O)[C@H](C)O2)[C@H](C)[C@@H](O[C@@H]2O[C@@H](C)C[C@H](N(C)C)[C@@H]2O)[C@](C)(O)C[C@@H](C)C(=O)[C@H](C)[C@@H](O)[C@]1(C)O,inactive
12,COC(=O)C=CC(=O)OC,7.43 µM (active)
13,OCCN1C[C@H](O)[C@@H](O)[C@H](O)[C@@H]1CO,inactive
14,Cn1c(Nc2ccc(C(F)(F)F)cc2)nc2cc(Oc3ccnc(-c4ncc(C(F)(F)F)[nH]4)c3)ccc21,11.8 µM (active)
15,COC(=O)[C@H](CCCN=C(N)N)NS(=O)(=O)c1ccc(C)cc1,inactive
16,Cc1cnc(Nc2ccc(CN3CCOCC3)cc2)nc1Nc1cccc(S(=O)(=O)NC(C)(C)C)c1,3.72 µM (active)
17,CC(=O)O[C@H]1C[C@@H]2CC[C@H]3[C@H]4C[C@H]([N+]5(C)CCCCC5)[C@@H](OC(C)=O)[C@@]4(C)CC[C@@H]3[C@@]2(C)C[C@H]1[N+]1(C)CCCCC1,inactive
18,CCOc1cc2c(c(F)c1OCC)C(=N)N(CC(=O)c1cc(N3CCOCC3)c(OC)c(C(C)(C)C)c1)C2,4.69 µM (active)
19,C#Cc1cccc(Nc2ncnc3cc(OCCOC)c(OCCO)cc23)c1,1.87 µM (active)
20,O=c1c(O)c(-c2ccc(O)c(O)c2)oc2cc(O)ccc12,20.9 µM (active)
